Activity calls are given as the source filed them.
How the values were obtained:
Albumin (Bos taurus) = Albumin (Bos taurus) (UniProt P02769); assay: bovine serum albumin binders on microarray, profiling panel, artefact control for SMM control protein annotation, biochemical, small-molecule microarray, Alexa647 label, 635/667 nm fluorescence (AID 1118); details: BSA-A647 binding, fluorescence 635 nm, higher = more signal;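 note: score merges 667 nm emission intensity and signal-to-noise per printed compound spot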
Albumin (Bos taurus), sequence (P02769 whole entry, looked up): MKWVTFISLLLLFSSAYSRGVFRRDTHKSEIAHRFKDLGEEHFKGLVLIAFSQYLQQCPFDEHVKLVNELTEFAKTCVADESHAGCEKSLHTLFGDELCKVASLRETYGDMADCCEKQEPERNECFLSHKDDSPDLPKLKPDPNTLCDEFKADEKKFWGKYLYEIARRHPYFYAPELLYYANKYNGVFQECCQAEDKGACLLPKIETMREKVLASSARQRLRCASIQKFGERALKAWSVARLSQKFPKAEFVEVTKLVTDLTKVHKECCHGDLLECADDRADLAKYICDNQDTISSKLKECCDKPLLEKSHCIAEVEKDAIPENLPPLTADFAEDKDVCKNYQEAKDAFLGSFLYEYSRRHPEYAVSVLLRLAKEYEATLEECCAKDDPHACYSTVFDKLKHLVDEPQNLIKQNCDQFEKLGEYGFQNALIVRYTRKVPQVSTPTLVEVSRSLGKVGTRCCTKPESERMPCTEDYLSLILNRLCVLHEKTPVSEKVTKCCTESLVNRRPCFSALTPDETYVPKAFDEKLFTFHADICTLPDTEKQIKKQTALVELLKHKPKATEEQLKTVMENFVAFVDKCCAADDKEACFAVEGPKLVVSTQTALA

[1] = small-molecule microarray binders of probe aXIP, primary screen, biochemical, NeuroSMM set, 635/667 nm fluorescence (AID 1119); details: higher = more signal, called active from +8 up or from −8 down;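 note: probe is the protein aXip251-270 applied at 1 µg/mL to compound-printed slides; binding of probe to printed compounds measured as 667 nm fluorescence plus signal to noise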
[2] = small-molecule binders of probe aNOTCH3, primary screen, biochemical, small-molecule microarray, 635/667 nm fluorescence (AID 1120); details: higher = more signal;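 note: probe is a biotin-tagged antibody raised against NOTCH3 rather than NOTCH3 protein; score merges spot fluorescence near 667 nm with spot signal to noise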
[3] = small-molecule binders of probe aNOTCH2, primary screen, biochemical, small-molecule microarray, 635/667 nm fluorescence (AID 1121); details: higher = more signal;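 note: score merges feature fluorescence read at 667 nm with its signal to noise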
[4] = target: Carbonic anhydrase 2 (Homo sapiens) (UniProt P00918); assay: CAII small-molecule binders, profiling panel, biochemical, small-molecule microarray, Alexa647-labelled CAII (AID 1122); details: CAII-A647 binding fluorescence, higher = more signal
[5] = COS7 lysate on small-molecule microarray, probe aHis, 635 nm (AID 1123); details: COS7 cell lysate, fluorescence, higher = more signal;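 note: z-score combines 667nm fluorescence intensity with signal-to-noise per printed compound spot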
[6] = compound binding in COS7 lysate, probe aLAP1, primary screen, cell lysate, small-molecule microarray (AID 1124); details: probe aLAP1, fluorescence, higher = more signal;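 note: lysate comes from COS7 cells expressing LAP1 and is applied at 0.3 µg/mL; score merges spot fluorescence near 667 nm with signal-to-noise over triplicate slides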
Sam68 (KHDRBS1) = assay: Sam68 small-molecule binders, primary screen, biochemical, small-molecule microarray, 635 nm fluorescence (AID 1125); details: small-molecule microarray binding, higher = more signal;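 note: score merges 667 nm channel intensity with signal to noise over triplicate slides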
[7] = system: Chordin-like protein 2 (CHRDL2); assay: CHRDL2 small-molecule binders, primary screen, biochemical, small-molecule microarray, 635 nm fluorescence (AID 1126); details: small-molecule microarray binding, fluorescence 635 nm; higher = more signal;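 note: printed compound slides probed with Chrdl2 protein at 4 µg/mL for 1 h at 4 C; score merges 667 nm emission intensity with signal to noise over three replicate slides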
[8] = target: Concanavalin-A (Canavalia ensiformis) (UniProt P02866); assay: ConA small-molecule binders, primary screen, artefact control for SMM control protein annotation, biochemical, small-molecule microarray, Alexa647 label, 635 nm (AID 1127); details: ConA-A647 binding fluorescence, higher = more signal;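 note: z combines 667 nm emission intensity with signal-to-noise across three replicate slides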
Concanavalin-A (Canavalia ensiformis), sequence (P02866 whole entry, looked up): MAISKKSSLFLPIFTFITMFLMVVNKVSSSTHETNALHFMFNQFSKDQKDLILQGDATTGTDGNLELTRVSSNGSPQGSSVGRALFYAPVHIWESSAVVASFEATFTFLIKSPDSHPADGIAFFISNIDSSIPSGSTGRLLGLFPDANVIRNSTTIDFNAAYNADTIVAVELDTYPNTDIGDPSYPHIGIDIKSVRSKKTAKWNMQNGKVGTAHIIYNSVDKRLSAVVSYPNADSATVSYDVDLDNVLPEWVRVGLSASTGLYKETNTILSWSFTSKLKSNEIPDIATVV

[9] = anti-His antibody binders, primary screen, artefact control for SMM control protein annotation, biochemical, small-molecule microarray, 635 nm fluorescence (AID 1128); details: anti-His Alexa647 antibody binding, higher = more signal;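 note: score merges feature fluorescence with signal-to-noise for each printed compound spot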
[10] = system: Human papillomavirus type 1a E7 protein (residues 1-88); assay: HPV1a E7 small-molecule binders, primary screen, biochemical, small-molecule microarray, residues 1-88, 635 nm (AID 1129); details: small-molecule microarray binding, fluorescence 635 nm; higher = more signal
[11] = target: Focal adhesion kinase 1 (Homo sapiens) (UniProt Q05397); assay: small-molecule microarray binders of FAK, primary screen, biochemical, 635/667 nm fluorescence, BSA, DTT (AID 1130); details: PTK2 binding, 635 nm fluorescence, higher = more signal;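 note: composite of spot emission at 667 nm and signal to noise over triplicate slides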
Focal adhesion kinase 1 (Homo sapiens), sequence (Q05397 whole entry, looked up): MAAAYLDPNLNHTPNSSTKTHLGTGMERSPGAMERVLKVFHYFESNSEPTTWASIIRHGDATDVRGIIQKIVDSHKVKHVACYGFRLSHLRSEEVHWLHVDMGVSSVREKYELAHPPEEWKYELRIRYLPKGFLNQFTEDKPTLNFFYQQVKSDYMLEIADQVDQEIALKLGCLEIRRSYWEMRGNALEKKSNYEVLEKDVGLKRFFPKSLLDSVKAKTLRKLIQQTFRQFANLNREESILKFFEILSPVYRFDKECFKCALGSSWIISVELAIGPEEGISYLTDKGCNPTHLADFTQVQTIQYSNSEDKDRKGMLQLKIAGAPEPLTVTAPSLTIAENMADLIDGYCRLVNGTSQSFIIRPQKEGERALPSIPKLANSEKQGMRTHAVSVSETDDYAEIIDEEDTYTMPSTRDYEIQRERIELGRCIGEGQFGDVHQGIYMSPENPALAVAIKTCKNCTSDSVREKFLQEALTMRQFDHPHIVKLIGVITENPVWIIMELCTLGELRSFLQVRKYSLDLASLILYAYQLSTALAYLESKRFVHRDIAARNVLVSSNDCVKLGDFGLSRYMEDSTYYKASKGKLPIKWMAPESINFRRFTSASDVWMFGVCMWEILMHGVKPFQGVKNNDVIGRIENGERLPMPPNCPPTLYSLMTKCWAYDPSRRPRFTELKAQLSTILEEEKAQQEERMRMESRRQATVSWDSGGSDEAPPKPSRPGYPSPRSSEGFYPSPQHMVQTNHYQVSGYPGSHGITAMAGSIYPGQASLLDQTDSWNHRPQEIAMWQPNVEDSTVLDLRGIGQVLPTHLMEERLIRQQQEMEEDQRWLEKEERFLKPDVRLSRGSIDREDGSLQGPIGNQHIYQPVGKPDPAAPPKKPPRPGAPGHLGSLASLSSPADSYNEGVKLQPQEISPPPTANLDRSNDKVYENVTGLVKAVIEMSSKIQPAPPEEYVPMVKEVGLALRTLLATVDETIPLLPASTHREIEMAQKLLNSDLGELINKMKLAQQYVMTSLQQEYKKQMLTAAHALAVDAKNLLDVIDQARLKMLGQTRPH

[12] = system: Fibrinogen (Alexa647-labelled); assay: fibrinogen binders on compound microarrays, profiling panel, artefact control for SMM control-protein annotation, biochemical, small-molecule microarray, 635/667 nm fluorescence (AID 1131); details: fibrinogen-A647 binding fluorescence, higher = more signal;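 note: z-score merges 667 nm fluorescence with per-spot signal-to-noise over triplicate slides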
[13] = target: Follistatin (Homo sapiens) (UniProt P19883); assay: follistatin binders on small-molecule microarrays, primary screen, biochemical, small-molecule microarray, 635/667 nm fluorescence (AID 1132); details: FST binding, 635 nm fluorescence, higher = more signal
Follistatin (Homo sapiens), sequence (P19883 whole entry, looked up): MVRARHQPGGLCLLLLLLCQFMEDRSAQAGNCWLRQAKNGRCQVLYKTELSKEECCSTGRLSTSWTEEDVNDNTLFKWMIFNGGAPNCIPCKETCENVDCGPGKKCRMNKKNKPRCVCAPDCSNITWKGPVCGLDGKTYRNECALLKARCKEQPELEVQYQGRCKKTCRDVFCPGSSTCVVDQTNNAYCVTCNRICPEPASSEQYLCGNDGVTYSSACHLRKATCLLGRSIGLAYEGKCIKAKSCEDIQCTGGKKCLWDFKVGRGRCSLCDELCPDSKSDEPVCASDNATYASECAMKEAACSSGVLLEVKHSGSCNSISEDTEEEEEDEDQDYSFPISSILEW

[14] = target: Fibroblast growth factor 2 (Homo sapiens) (UniProt P09038); assay: FGF2 binders on small-molecule microarrays, primary screen, biochemical, small-molecule microarray, 635/667 nm fluorescence (AID 1133); details: small-molecule microarray binding, FGF2, fluorescence 635/667; higher = more signal
Fibroblast growth factor 2 (Homo sapiens), sequence (P09038 whole entry, looked up): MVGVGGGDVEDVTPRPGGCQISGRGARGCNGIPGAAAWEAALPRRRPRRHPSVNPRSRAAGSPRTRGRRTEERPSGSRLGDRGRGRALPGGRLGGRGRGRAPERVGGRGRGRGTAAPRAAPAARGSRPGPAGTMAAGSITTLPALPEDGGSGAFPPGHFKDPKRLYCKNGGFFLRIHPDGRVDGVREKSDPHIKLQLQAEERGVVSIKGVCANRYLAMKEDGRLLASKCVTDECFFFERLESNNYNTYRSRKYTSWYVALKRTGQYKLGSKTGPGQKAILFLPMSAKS

[15] = mitochondrial membrane potential change in A549 cells, profiling panel, cell-based, JC-1 fluorescence, basal, 24 h, 100 nL (AID 1138); details: higher = more signal;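 note: A549 lung adenocarcinoma cells under basal conditions with no added stimulus; test concentration not given here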
Lefty1 = Lefty1 binders on small-molecule microarrays, primary screen, biochemical, small-molecule microarray, 635/667 nm fluorescence (AID 1139); details: small-molecule microarray binding, fluorescence 635/667; higher = more signal
[16] = system: wheat germ agglutinin (Triticum aestivum), Alexa647-labelled; assay: wheat germ agglutinin binders on compound microarrays, profiling panel, artefact control for SMM control-protein annotation, biochemical, small-molecule microarray, 635/667 nm fluorescence (AID 1140); details: WGA-A647 binding, 635 nm fluorescence, higher = more signal;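 note: score merges 667 nm feature emission with signal to noise over triplicate slides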
[17] = target: Luciferin 4-monooxygenase (Photinus pyralis) (UniProt P08659); assay: firefly luciferase enzyme inhibitors, primary screen, biochemical, luminescence, purified enzyme, 2006 set (AID 1141); details: SteadyGlo luminescence, 30 min, higher = more signal, called active from +8 up or from −8 down;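 note: cell-free assay with purified firefly luciferase at 100 ng per well in PBS; test concentration not given here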
Luciferin 4-monooxygenase (Photinus pyralis), sequence (P08659 whole entry, looked up): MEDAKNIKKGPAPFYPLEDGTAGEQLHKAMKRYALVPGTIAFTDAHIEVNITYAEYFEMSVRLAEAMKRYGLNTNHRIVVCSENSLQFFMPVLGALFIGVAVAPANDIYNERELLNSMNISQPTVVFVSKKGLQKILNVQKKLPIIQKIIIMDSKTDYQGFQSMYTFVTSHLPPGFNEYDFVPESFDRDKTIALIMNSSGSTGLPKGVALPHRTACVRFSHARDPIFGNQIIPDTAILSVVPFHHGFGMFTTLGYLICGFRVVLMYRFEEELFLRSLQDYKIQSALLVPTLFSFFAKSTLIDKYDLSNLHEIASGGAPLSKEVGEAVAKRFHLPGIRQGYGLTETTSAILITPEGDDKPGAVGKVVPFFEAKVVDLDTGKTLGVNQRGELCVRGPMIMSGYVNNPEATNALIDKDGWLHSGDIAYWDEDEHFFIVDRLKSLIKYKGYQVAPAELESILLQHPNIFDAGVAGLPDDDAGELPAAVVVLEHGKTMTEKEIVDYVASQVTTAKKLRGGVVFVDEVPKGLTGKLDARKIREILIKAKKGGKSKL

Row | Compound | composite z-score (Albumin (Bos taurus)) | composite Z-score [1] | composite z-score [2] | composite z-score [3] | composite z-score [4] | composite z-score [5] | composite z-score [6] | composite z-score (Sam68 (KHDRBS1)) | composite z-score [7] | composite z-score [8] | composite z-score [9] | composite z-score [10] | composite z-score [11] | composite z-score [12] | composite z-score [13] | composite z-score [14] | z-score [15] | composite z-score (Lefty1) | composite z-score [16] | z-score [17]
1 | COc1ccc([Si](C)(C)[C@H]2[C@H](CC(=O)N3CCC[C@H]3CO)O[C@@]3(C(=O)N(Cc4cccc(N5CCOC5=O)c4)c4ccccc43)[C@@H]2C)cc1 | -0.185 | -0.0054 (inactive) | -0.095 | -0.151 | 0.334 | 0.626 | 0.218 | 1.26 | 1.36 | 0.996 | 1.3 | 0.883 | 0.266 | 0.405 | 1.42 | 1.64 | 1.1 | 1.47 | 0.149 | 0.526 (inactive)
2 | CC(C)NC(=O)[C@@H]1c2ccccc2C(=O)N(C(C)C)[C@H]1c1ccc(CO)cc1 | -0.163 | -0.174 (inactive) | -0.215 | -0.179 | 0.644 | 2.97 | 0.338 | 0.637 | -1.38 | 0.185 | -1.51 | -0.0425 | 0.459 | -0.782 | -0.681 | -0.963 | 1.58 | -0.936 | -0.608 | -0.784 (inactive)
3 | COCCOC(=O)N1C(=O)[C@@]2(c3cc(C#CC4(O)CCCCCC4)ccc31)[C@H](C(=O)Nc1nc3ccccc3s1)[C@H]1C(=O)O[C@H](c3ccccc3)[C@H](c3ccccc3)N1[C@@H]2c1ccc(OCCO)cc1 | 0.345 | -0.245 (inactive) | 0.246 | -0.0009 | 0.503 | 0.541 | 0.324 | 1.3 | 0.637 | 1.1 | 0.553 | 1.16 | -0.0405 | 0.801 | 1.12 | 1.58 | -2.51 | 1.22 | 0.924 | -3.29 (inactive)
4 | [N-]=[N+]=NCc1ccccc1[C@@H]1OC(c2ccc(OCCCO)cc2)=N[C@]1(CCS(=O)(=O)c1ccccc1)C(N)=O | 0.0943 | 0.466 (inactive) | 0.369 | 0.0703 | 0.637 | 3.29 | 0.247 | 1.28 | 1.1 | 0.971 | 3.49 | 1.27 | 1.21 | 0.973 | 1.44 | 1.83 | -0.528 | 0.616 | 1.09 | -2.98 (inactive)
5 | CCOC(=O)[C@H]1C/C=C/C[C@H](C(=O)OCC)C(=O)O[C@H]2[C@@H](OC)O[C@H](CO)[C@@H](OC(=O)c3ccc(Br)cc3)[C@@H]2OC1=O | 0.184 | 0.38 (inactive) | 0.037 | -0.0956 | 0.397 | 0.306 | 0.435 | -0.0942 | 0.406 | 0.205 | 0.272 | 0.189 | 0.143 | 0.223 | 1.06 | 1.06 | 2.47 | 0.31 | 0.329 | -0.0361 (inactive)
6 | [N-]=[N+]=Nc1ccccc1C[C@@]1(C(=O)N2CCCCC2)N=C(c2ccc(OCCCO)cc2)O[C@@H]1c1ccccc1 | 0.782 | 0.219 (inactive) | 0.107 | 0.111 | 0.398 | 2.37 | 0.677 | 1.22 | -0.687 | 1.12 | 1.63 | 1.2 | 0.98 | 0.95 | 0.72 | 0.11 | 1.13 | -0.322 | 1.31 | -2.98 (inactive)
7 | CC(C)CCC[C@@H](C)[C@H]1CC[C@@]2(C)C3=C(CC[C@]12C)[C@@]1(C)CC[C@H](OC(=O)c2ccc(C(F)(F)F)nc2)C(C)(C)C1CC3 (stereo not given in full) | 0.326 | -0.0967 (inactive) | -0.111 | -0.17 | -0.0684 | 0.493 | 0.0819 | 0.42 | 0.827 | 0.311 | 0.38 | 0.763 | 0.251 | 0.723 | 0.599 | 0.695 | 0.425 | 0.666 | 0.231 | -1.41 (inactive)
8 | C#CCNCc1ccccc1 | -0.172 | 0.204 (inactive) | -0.201 | -0.117 | -0.0848 | -0.0833 | 0.149 | 0.44 | 0.128 | 0.159 | 0.3 | 0.736 | -0.101 | -0.395 | 0.065 | 0.166 | 0.588 | 0.0644 | -0.219 | -0.352 (inactive)
9 | O=C(CS)NCCCCCNC(=O)[C@H]1C[C@H]2C(=O)NCC(=O)N2[C@H]1c1ccc(O)cc1 | -0.366 | 0.161 (inactive) | -0.372 | -0.185 | 0.281 | -0.29 | -0.474 | -1.3 | -0.559 | -0.0836 | -0.0453 | -1.16 | -0.437 | -3.23 | -0.0739 | 0.258 | -0.0966 | 0.0911 | -0.125 | 0.612 (inactive)
10 | CCCC1(C(=O)OC)C=C2C(=C(c3ccccc3)C(=O)C2C)CN1 (stereo not given) | -0.0235 | 0.589 (inactive) | 0.0365 | 0.015 | 0.756 | 1.51 | 0.959 | 0.0707 | 0.108 | -1.13 | 0.295 | 0.412 | 0.198 | 0.453 | 0.13 | -0.299 | 1.63 | 0.0496 | 0.858 | 1.11 (inactive)
11 | [N-]=[N+]=Nc1ccccc1C[C@]1(C(=O)NCc2ccccc2)N=C(c2ccc(OCCCO)cc2)O[C@H]1c1ccccc1N=[N+]=[N-] | 0.896 | 0.411 (inactive) | 0.555 | -0.0211 | 0.676 | 2.63 | 0.458 | 1.06 | -0.124 | 1.13 | 1.88 | 1.16 | 0.414 | 1 | 0.547 | -0.165 | 1.08 | 0.376 | 0.824 | -3.77 (inactive)
12 | CC1CC/C=C\[C@H]2OC34C=CCN(Cn5nnc6ccccc65)C(=O)[C@H]3N(CCCCCO)C(=O)[C@@H]4C2C(=O)O1 (stereo not given in full) | -1.22 | 0.19 (inactive) | -0.236 | -0.106 | 0.548 | 0.737 | 0.434 | 0.479 | -1.75 | -0.845 | 0.429 | -1.48 | -0.281 | -2.26 | -1.16 | -1.69 | 0.114 | -0.425 | 1.24 | 0.932 (inactive)
13 | C=C(/C(=C/C[C@H](OC(C)=O)c1ccc(OCCO)cc1)c1cc(C(=O)OC)ccc1OC)C(C)C | 0.322 | 0.218 (inactive) | 0.0562 | -0.0666 | 0.767 | 1.73 | -0.144 | 1.31 | 0.305 | 0.883 | 1.16 | 1.08 | 0.413 | 0.812 | 1.13 | 1.58 | 1.75 | 1.55 | 0.307 | -2.33 (inactive)
14 | CCOC(=O)C[C@H]1[C@H](OC(=O)c2ccc(C(=O)c3ccccc3)cc2)[C@@H](NC(=O)c2ccccc2)c2cc(OCCCO)ccc2N1C(=O)c1ccccc1 | 0.754 | 0.607 (inactive) | 0.184 | -0.108 | 0.171 | 0.702 | -0.115 | 1.23 | 0.17 | 0.82 | 0.0654 | 0.321 | 0.775 | 0.704 | 0.64 | 0.752 | 0.697 | 0.802 | 0.405 | 0.685 (inactive)
15 | O=C(NCCN1CCOCC1)[C@@H]1c2ccccc2C(=O)N(Cc2cc(C(F)(F)F)cc(C(F)(F)F)c2)[C@H]1c1ccc(CO)cc1 | -0.32 | -0.253 (inactive) | -0.292 | -0.101 | 0.699 | 1.61 | 0.501 | 0.687 | -1.67 | 0.412 | 0.537 | -0.137 | 0.31 | -0.487 | -0.48 | -0.879 | 2.57 | -0.75 | 0.4 | -0.372 (inactive)
16 | CC=CC(O)C1C=CC2C(=O)N(C)C(=O)C2N1N(c1ccccc1)c1ccccc1 (stereo not given) | 0.803 | -0.222 (inactive) | 0.0864 | 0.0843 | 0.837 | -0.213 | 0.198 | -0.113 | 0.686 | 0.555 | 0.573 | -0.226 | 0.0652 | 0.241 | 0.803 | -0.024 | 1.32 | 0.212 | 0.318 | 1.36 (inactive)

— PubChem BioAssay
